From PubChem BioAssay AID1569 (National Center for Advancing Translational Sciences (NCATS), 2009)
Results filed as inconclusive are left out. Values without a mark were called inactive. Activity calls are given as the source filed them. Calls follow the shape of the dose curve; as a rule, active = well fitted inhibition curve with a large enough effect; inconclusive = small, poorly fitted or top-dose-only effect, or effect the other way, or another doubt; inactive = no such curve, though single readings can be large or run the other way.

Assay: Confirmation Concentration-Response Assay for lipid storage modulators; also: nearly all actives have a fitted effect of over 80% in size;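 as to activity change, negative = inhibition: -100% = full block of lipid deposition by 20 µM Triacsin C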
Settings: Drosophila S3 cells, lipid droplet BODIPY/CellTracker ratio, 18-24 h; series mostly up to 46.1 µM; activity change, negative = inhibition: at the top concentration
Method in brief: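 Cells at 5,000/well received compound as a titration plus oleic acid (added as 400 uM solution) and were incubated 18–24 h at 24 °C. BODIPY 493/503 lipid signal and CellTracker Red cell count were read by 488-nm laser-scanning cytometry. Activity was normalised to 20 uM Triacsin C.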
Potency is read from the fitted curve at half-maximal effect.

Row | SMILES | Potency | activity change, negative = inhibition
1 | CC(C)(C)c1ccc(/C=C2\SC(=O)N(CCNC(=O)c3cccc(S(=O)(=O)N4CCOCC4)c3)C2=O)cc1 | 8.88 µM (active) | 
2 | COc1ccc(CCNC(=O)[C@H](C)N2C(=O)N3CCc4c([nH]c5ccccc45)[C@@]3(C)C2=O)cc1OC | 0.56 µM (active) | 
3 | CCOc1ccc(CCNC(=O)Cn2cccc2C(=O)c2ccccc2)cc1OCC | 7.91 µM (active) | 
4 | CN(Cc1cccc(F)c1)C(=O)c1ccc2c(=O)n3c(nc2c1)CCC3 |  | -8.33%
5 | COc1ccc(CCNC(=O)Cn2cnc3c(cnn3-c3ccccc3Cl)c2=O)cc1OC |  | -8%
6 | COC(=O)c1ccc(C(=O)NC2CCCc3c2cnn3-c2ccccc2F)nc1 (stereo unspecified) | 0.177 µM (active) | 
7 | CCOc1ccc(CCNC(=O)COC(=O)c2ccc3c(c2)OCCO3)cc1OCC | 1.41 µM (active) | 
8 | CCn1c(COc2ccc(Cl)cc2)nnc1SCC(=O)Nc1ccc2c(c1)OCCO2 | 11.2 µM (active) | 
9 | Cc1ccc(C(=O)NC2CCCc3c2cnn3-c2ccc(F)cc2F)cn1 (stereo unspecified) | 3.97 µM (active) | 
10 | N#Cc1ccsc1NC(=O)CN1CCN(S(=O)(=O)c2cc(Cl)ccc2Cl)CC1 | 2.5 µM (active) | 
11 | CC(C)OC(=O)c1cc2c(ccn2C)n1CC(=O)N(Cc1ccccc1)c1ccccc1 | 1.77 µM (active) | 
12 | N#Cc1ccsc1NC(=O)CN1CCN(S(=O)(=O)c2ccccc2C(F)(F)F)CC1 | 1.25 µM (active) | 
13 | O=C(NC1CCCc2c1cnn2-c1ccc(F)cc1F)c1cnccn1 (stereo unspecified) | 0.445 µM (active) | 
14 | Nc1cccc(-c2nc3cc(S(=O)(=O)c4ccc5oc(-c6cccc(N)c6)nc5c4)ccc3o2)c1 | 6.28 µM (active) | 
15 | CCC(C)N1C(=O)c2ccccc2C1C(=O)NC1CCCCCC1 (stereo unspecified) | 1.99 µM (active) | 
16 | Nc1c(C(=O)Nc2ccc(S(=O)(=O)N3CCCC3)cc2)sc2nc3ccc(OC(F)(F)F)cc3cc12 | 8.88 µM (active) | 
17 | CCOC(=O)C1(Cc2ccc(Cl)cc2)CCN(C(C)Cc2ccc(O)c(OC)c2)CC1 (stereo unspecified) | 11.2 µM (active) | 
18 | COC(=O)c1c(-c2c(Cl)cccc2Cl)noc1NC(=O)NN1CCOCC1 | 2.5 µM (active) | 

Row | SMILES | Potency | activity change, negative = inhibition
19 | CN(C1=C(N2CCOCC2)C(=O)c2ccccc2C1=O)c1ccccc1 | 6.28 µM (active) | 
20 | CCOc1ccc(CCNC(=O)COC(=O)C2CCN(c3ccc(C(F)(F)F)cn3)CC2)cc1OCC |  | -22.7%
21 | O=C(Nc1ccc(S(=O)(=O)N2CCCCC2)cc1)c1ccc(CN2CCc3ccccc3C2)cc1 | 7.91 µM (active) | 
22 | O=C1C(Nc2ccccc2)=C/C(=N/S(=O)(=O)c2cccs2)c2ccccc21 | 7.91 µM (active) | 
23 | CC(=O)Nc1cccc(C(=O)NC2CCCc3c2cnn3-c2ccccc2F)c1 (stereo unspecified) | 14.1 µM (active) | 
24 | COc1ccccc1NC(=O)NC1(C(=O)N2CCC(C)CC2)CCCCC1 |  | -17.9%
25 | CCC(=O)c1ccc(OCC(=O)Nc2ccc(N3CCOCC3)cc2N2CCOCC2)cc1 |  | -13.8%
26 | COCc1ccc(C(=O)NC(C)c2cnn(-c3ccccc3C)c2C)o1 (stereo unspecified) | 12.5 µM (active) | 
27 | COc1ccc(CCNC(=O)COc2ccc(S(=O)(=O)NC3CCCCC3)cc2Cl)cc1OC | 3.97 µM (active) | 
28 | OC1(c2cccc(C(F)(F)F)c2)CCN(c2ncnc3c2[nH]c2ccc(F)cc23)CC1 | 7.91 µM (active) | 
29 | O=C(NC1CCCc2c1cnn2-c1ccccc1F)c1ccccn1 (stereo unspecified) | 0.0079 µM (active) | 
30 | COc1cc(/C=N/NC(=O)c2ccc(CN3C(=O)c4cccc5cccc3c45)cc2)cc(OC)c1O | 4.99 µM (active) | 
31 | COC(c1ccccc1)c1nnc(CCC(=O)NC2C3CC4CC(C3)CC2C4)o1 (stereo unspecified) | 5.6 µM (active) | 
32 | CCOc1ccc(CCNC(=O)CN2CCN(Cc3ccccc3C)C2=O)cc1OCC |  | -49.3%
33 | COc1ccc(CCNC(=O)CCc2ccc(S(=O)(=O)NC(C)C)cc2)cc1OC |  | 26%
34 | COc1ccc(Cl)cc1NC(=O)CN(C)C(=O)CCCc1c[nH]c2ccccc12 | 22.3 µM (active) | 
35 | CCCCCCCCCCCCCCCC[n+]1cccc2ccccc21 | 1.22 µM (active) | 
36 | COCc1ccc(C(=O)NC2CCCc3c2cnn3-c2cc(C)cc(C)c2)s1 (stereo unspecified) | 0.0244 µM (active) | 
